Measurements published in PubChem BioAssay.

Legend:
[1] = system: Human papillomavirus type 1a protein E7 (residues 44-93); experiment: HPV1a E7 fragment binders on microarrays, primary screen, biochemical, small-molecule microarray, residues 44-93, 635 nm fluorescence (AID 1108); conditions: small-molecule microarray binding, fluorescence 635 nm; higher = more signal;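 also: E7 fragment applied at 1 µg/mL in TBST for 1 h at 4 C; score combines spot fluorescence with its signal to noise ratio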
[2] = modulators of HCV replicon luciferase signal, primary screen, HCV replication inhibitor project, Huh7 cells, luciferase reporter (AID 1109); conditions: 48 h, higher = more signal;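 also: huh7 hepatoma cells harbouring a luciferase neomycin HCV replicon reporter; luciferase luminescence as measure of HCV replicon replication; test concentration not given here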
[3] = target: Left-right determination factor 2 (Homo sapiens) (UniProt O00292); experiment: LEFTY2 binders on small-molecule microarrays, primary screen, biochemical, small-molecule microarray, 635 nm fluorescence scan (AID 1110); conditions: LEFTY2 binding, higher = more signal
[4] = target: Calmodulin-1 (Homo sapiens) (UniProt P0DP23); experiment: CALM1 binders on microarrays, EGTA buffer, profiling panel, biochemical, small-molecule microarray, Cy5-labelled CALM1 (AID 1111); conditions: Cy5-CALM1 binding fluorescence, higher = more signal;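 also: labelled calmodulin applied in Tris saline Tween buffer holding calcium plus EGTA and DTT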
[5] = target: Calmodulin-1 (Homo sapiens) (UniProt P0DP23); experiment: calcium-bound CALM1 binders on microarrays, profiling panel, artefact control for SMM control-protein annotation, biochemical, small-molecule microarray, Cy5-labelled CALM1, plus calcium (AID 1112); conditions: Cy5-CALM1 binding fluorescence, higher = more signal;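 also: score merges spot fluorescence with signal to noise from triplicate slides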
[6] = small-molecule microarray binders of probe aWnt5a, primary screen, biochemical, biotinylated probe, 635/667 nm fluorescence (AID 1113); conditions: higher = more signal;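 also: score merges 667 nm fluorescence intensity with signal-to-noise per printed feature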
[7] = small-molecule microarray binders of probe aShh, primary screen, biochemical, biotinylated probe, 635/667 nm fluorescence (AID 1114); conditions: higher = more signal;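 also: probe is biotin-labelled aShh protein from a stem cell growth factor screen; measures binding of labelled protein to compounds printed on the slide; score merges feature fluorescence at 667 nm with signal-to-noise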
[8] = small-molecule microarray binders of probe aNog, primary screen, biochemical, biotinylated probe, 635/667 nm fluorescence (AID 1115); conditions: higher = more signal;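 also: probe is biotinylated aNog protein used at 0.15 µg/mL for 1 h at 4 C; z-score combines 667 nm fluorescence of each spot with its signal to noise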
[9] = target: Torsin-1A-interacting protein 1 (Homo sapiens) (UniProt Q5JTV8); experiment: LAP1 binders from COS7 cell lysate, primary screen, small-molecule microarray, 635/667 nm fluorescence (AID 1116); conditions: COS7-hLAP1 lysate binding, 635 nm fluorescence, higher = more signal
[10] = target: Alpha-bungarotoxin (Bungarus multicinctus) (UniProt P60615); experiment: alpha-bungarotoxin binders on microarray, profiling panel, artefact control for SMM control protein annotation, biochemical, small-molecule microarray, Alexa647 label, 635/667 nm fluorescence (AID 1117); conditions: alpha-BTX-A647 binding fluorescence, higher = more signal
Chain of Alpha-bungarotoxin (Bungarus multicinctus) (P60615 whole entry, looked up): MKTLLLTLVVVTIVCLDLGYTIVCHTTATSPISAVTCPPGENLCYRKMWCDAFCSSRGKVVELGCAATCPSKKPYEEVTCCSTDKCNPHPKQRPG

Chain of Torsin-1A-interacting protein 1 (Homo sapiens) (Q5JTV8 whole entry, looked up): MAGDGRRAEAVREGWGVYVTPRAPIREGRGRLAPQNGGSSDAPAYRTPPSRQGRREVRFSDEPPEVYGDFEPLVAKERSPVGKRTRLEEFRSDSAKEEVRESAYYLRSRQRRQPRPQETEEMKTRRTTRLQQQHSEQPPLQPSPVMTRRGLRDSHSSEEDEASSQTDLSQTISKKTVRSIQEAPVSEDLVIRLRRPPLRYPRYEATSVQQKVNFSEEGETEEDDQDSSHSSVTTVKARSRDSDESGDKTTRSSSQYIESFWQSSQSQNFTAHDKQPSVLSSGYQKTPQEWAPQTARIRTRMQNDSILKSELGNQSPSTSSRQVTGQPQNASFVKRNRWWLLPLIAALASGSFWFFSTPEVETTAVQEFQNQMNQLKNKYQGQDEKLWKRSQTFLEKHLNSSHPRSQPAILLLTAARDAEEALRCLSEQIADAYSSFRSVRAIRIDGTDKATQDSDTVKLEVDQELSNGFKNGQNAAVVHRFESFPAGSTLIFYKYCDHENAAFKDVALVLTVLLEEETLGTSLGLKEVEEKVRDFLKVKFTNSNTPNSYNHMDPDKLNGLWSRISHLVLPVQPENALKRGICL
Chain of Left-right determination factor 2 (Homo sapiens) (O00292 whole entry, looked up): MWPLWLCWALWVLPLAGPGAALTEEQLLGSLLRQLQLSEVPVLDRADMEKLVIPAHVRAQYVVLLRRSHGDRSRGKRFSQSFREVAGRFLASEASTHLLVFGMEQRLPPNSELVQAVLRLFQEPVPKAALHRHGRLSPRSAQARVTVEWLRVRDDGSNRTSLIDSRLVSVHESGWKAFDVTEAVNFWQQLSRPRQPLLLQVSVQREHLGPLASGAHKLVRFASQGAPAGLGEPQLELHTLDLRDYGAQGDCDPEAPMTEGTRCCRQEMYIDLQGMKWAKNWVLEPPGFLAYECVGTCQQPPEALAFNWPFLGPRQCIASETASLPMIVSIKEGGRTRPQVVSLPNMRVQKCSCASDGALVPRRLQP

Structure (SMILES)	composite z-score [1]	z-score [2]	composite z-score [3]	composite z-score [4]	composite z-score [5]	composite z-score [6]	composite z-score [7]	composite z-score [8]	composite z-score [9]	composite z-score [10]
[N-]=[N+]=Nc1ccccc1[C@H]1OC(c2ccc(OCCCO)cc2)=N[C@@]1(CCS(=O)(=O)c1ccccc1)C(=O)N1CCCCC1	1.44	-1.05	-0.149	1.48	0.956	-0.0165	0.184	0.0127	1.27	2.21
C=CCOC(=O)[C@@H]1[C@H]2C(=O)O[C@H](c3ccccc3)[C@H](c3ccccc3)N2[C@H](c2ccc(OCCOC(=O)[C@H]3C[C@H]4C(=O)N[C@@H](CCCCNC(C)=O)C(=O)N4[C@H]3c3cccc(OCCO)c3)cc2)[C@@]12C(=O)Nc1ccc(I)cc12	0.721	-1.03	0.642	0.277	-0.759	-0.096	0.0725	-0.0317	0.97	1.54
CN(C)CCCNC(=O)[C@@H]1c2ccccc2C(=O)N(Cc2ccc(OC(F)(F)F)cc2)[C@H]1c1ccc(CO)cc1	1.35	-2.08	-0.0765	-0.226	-0.919	0.0003	0.0278	-0.309	0.724	0.243
O=C1c2ccccc2[C@@]2(Cc3ccccc3N(C3CC3)C2=O)[C@H](c2ccc(CO)cc2)N1C1CCCCC1	0.0731	0.056	-0.825	0.0762	0.347	-0.096	0.107	-0.0165	-0.502	0.233
CCCC[C@@H]1C[C@H]1[C@@H](NC(=O)c1cccnc1)c1ccc(-c2ccccc2)cc1	-0.447	-1.95	-1.99	-0.297	0.742	-0.141	2.01	-0.744	-1.2	-0.556
COC(=O)C(CC#Cc1ccc2c(c1)[C@]1(C(=O)N2)[C@H](C(=O)O)[C@H]2C(=O)O[C@H](c3ccccc3)[C@H](c3ccccc3)N2[C@@H]1c1ccccc1OCCO)C(=O)OC	0.851	-2.04	0.445	1.62	0.369	-0.001	0.108	0.767	1.1	1.79
C[C@]1(C(=O)NC2CC2)c2ccccc2C(=O)N(Cc2ccc(OC(F)(F)F)cc2)[C@H]1c1ccc(CO)cc1	-0.633	-0.144	-1.07	-0.42	0.479	-0.0792	-0.0243	0.625	0.297	0.585
O=C(CS)NCCCCCCNC(=O)[C@H]1C[C@H]2C(=O)N[C@@H](Cc3ccccc3)C(=O)N2[C@H]1c1cccc(OCCO)c1	1.37	-0.963	1.23	1.79	0.0164	0.0066	0.676	0.897	1.38	2.44
CCCC=C(CCC)[C@@H](NP(=O)(c1ccccc1)c1ccccc1)c1ccc(C(F)(F)F)cc1	1.13	-0.475	0.0293	0.0848	-0.33	0.474	0.135	-0.301	0.145	0.109
CC(C)CNC(=O)[C@@]1(c2ccc([N+](=O)[O-])cc2)CC(=O)N(C2CCCCC2)[C@@H]1c1ccc(CO)cc1I	1.11	-2.3	-0.609	0.779	0.379	-0.0417	-0.16	-0.279	0.341	0.817
O=C1O[C@@H](c2ccccc2)[C@@H](c2ccccc2)N2[C@@H](c3ccccc3OCCO)[C@]3(C(=O)Nc4ccccc43)[C@@H](C(=O)NC[C@H](O)c3ccccc3)[C@H]12	0.705	-3.3	-0.555	1.08	0.845	-0.152	0.0557	-0.0161	1.35	-0.327
COC(=O)C[C@H]1O[C@]2(C(=O)N(C)c3ccccc32)[C@@H](C)[C@@H]1[Si](C)(C)c1ccc(C)cc1	1.15	-2.92	0.375	0.196	-0.0787	-0.136	-0.393	-0.121	0.346	0.638
CN1C(=O)C2C(C1=O)C1C=C(c3ccc(CO)cc3)C2C(c2cccs2)N1Cc1cccc(OC(F)(F)F)c1 (stereo not given)	1.4	-1.3	0.526	1.1	0.334	0.0077	-0.0749	-0.251	0.291	1.43
CC[C@H]1C2=C3C(CC[C@H]4C(OCc5ccc(F)cc5C(F)(F)F)OC[C@](C)([C@@H]34)N(C(=O)OC(C)(C)C)C2)C2COC(=O)OCC21 (stereo not given in full)	1.34	-2.1	-0.532	2.48	0.911	-0.0297	0.246	-0.712	0.713	0.347
O=C1c2ccccc2[C@](Cc2ccccc2I)(C(=O)NCc2ccccc2)[C@H](c2ccc(CO)cc2)N1C1CCCCC1	1.4	-1.93	0.835	1.28	1.08	-0.0691	0.217	0.347	0.616	0.705
COC(=O)c1c(CC[C@@H](CO)NC(=O)N[C@H](Cn2cc(-c3ccccc3C)nn2)C(C)C)oc(C(C)=O)c1C(=O)OC	-0.794	-0.515	-0.645	-0.0696	-0.637	-0.169	-0.0553	0.0099	0.441	0.879

Structure (SMILES)	composite z-score [1]	z-score [2]	composite z-score [3]	composite z-score [4]	composite z-score [5]	composite z-score [6]	composite z-score [7]	composite z-score [8]	composite z-score [9]	composite z-score [10]
O=C1C[C@]2(c3ccc([N+](=O)[O-])cc3)C(=O)N(Cc3ccccc3)c3cc(CO)ccc3[C@H]2N1CC12CC3CC(CC(C3)C1)C2	-0.864	-0.411	-1.11	-0.393	-0.11	-0.281	-0.408	-0.103	-0.0647	-0.814
O=C1OC[C@@H](c2ccccc2)N2CC(/C=C/c3ccccc3)=CC12 (stereo not given in full)	-1.13	-0.557	-1.43	-0.353	-0.221	-0.284	-0.2	-0.0118	-0.383	-0.273
CN(C)CCCCNC(=O)[C@H]1C[C@H]2C(=O)N3CCC[C@H]3C(=O)N2[C@H]1c1ccc(O)cc1	-1.11	0.939	-0.148	-0.969	-0.949	-0.45	-0.401	0.39	-0.206	-1.01
CCCN1C(=O)[C@]2(Cc3ccccc3)N=C(c3ccc(OCCCO)cc3)O[C@@H]2c2ccccc21	1.06	-2.7	0.118	1.14	-0.422	0.027	-0.231	-0.646	0.42	1.33
[N-]=[N+]=Nc1ccccc1C[C@@]1(C(=O)O)N=C(c2ccc(OCCCO)cc2)O[C@@H]1c1ccccc1	1.3	1.34	-0.862	1.73	0.294	-0.0566	0.191	0.905	0.24	1.08
CC(=O)NCCCC[C@@H]1NC(=O)[C@@H]2C[C@H](C(=O)O)[C@H](c3ccc(O)cc3)N2C1=O	-0.745	0.117	-2.7	-0.329	0.104	-0.184	-0.221	-0.33	-0.998	-0.371
O=C1O[C@@H](c2ccccc2)[C@@H](c2ccccc2)N2[C@@H](c3ccc(O)cc3)[C@]3(C(=O)Nc4ccc(C#CCCO)cc43)[C@@H](C(=O)Nc3nc4ccccc4s3)[C@H]12	1.23	-0.0469	0.173	0.289	-0.331	-0.0405	0.108	0.128	1.2	1.66
CN(C)C(=O)[C@@]1(Cc2ccccc2N=[N+]=[N-])COC(c2ccc(OCCCO)cc2)=N1	1	-1.69	-0.475	1.32	0.202	0.212	0.661	-1.05	1.04	1.55
CC1CC/C=C\[C@H]2OC34C=CCN(c5ccc6ccccc6c5)C(=O)[C@H]3N(C(CO)C(C)C)C(=O)[C@@H]4C2C(=O)O1 (stereo not given in full)	-0.546	-0.957	-0.854	-0.822	-0.419	-0.169	-0.164	-0.267	-0.203	0.462
CC(C)C(CO)N1C(=O)[C@]2(C)C3C(=O)OCCC/C=C\[C@H]3OC23C=CCN(c2ccc(Cl)cc2)C(=O)[C@@H]13 (stereo not given in full)	0.964	0.344	-1.03	-0.224	-0.193	-0.131	-0.138	0.563	-0.0952	-0.28
CON(C)C(=O)C=C1C[C@@H](c2cccc(Cl)c2)O[C@@H](c2cccc(Cl)c2)O1	0.151	-3.11	0.158	0.389	0.3	-0.0704	0.134	-0.389	0.525	0.764
COc1ccc(C(O)C2C=CC3C(=O)N(c4ccccc4)C(=O)C3N2Nc2ccccc2)cc1OCc1ccccc1 (stereo not given)	1.48	-0.412	0.0977	0.552	0.734	0.165	0.123	1.26	0.618	1.4
NC(=O)N1C(=O)C2C(C1=O)C1C=C(c3ccc(CO)cc3)C2C(C2CC2)N1Cc1sc2ccccc2c1Cl (stereo not given)	0.0882	-1.39	1.27	0.867	0.163	0.272	0.0756	0.264	1.9	2.12
COc1ccc([Si](C)(C)[C@H]2[C@H](CCn3cc([C@H](O)c4ccccc4)nn3)O[C@@]3(C(=O)N(Cc4ccc(N5CCC5=O)cc4)c4ccccc43)[C@@H]2C)cc1	0.73	-0.917	0.656	-0.468	-0.217	-0.16	-0.138	-0.103	0.273	0.54
Cc1ccc(S[C@]2(C(=O)NCC(C)C)CC(=O)N(Cc3ccccc3Cl)[C@@H]2c2ccc(CO)cc2I)cc1	0.409	-1.55	-1.16	-0.363	-0.0595	0.31	-0.221	0.515	0.359	1.48
